# ± gives the standard deviation of the averaged measurements.
# Columns and labels:
# Experiment in all cases: promoter activity interaction Z-score (Lux/OD deviation from empty-vector control); higher = stronger promoter induction by the compound
# [1] = system: E. coli BW25113 acrABp lux reporter
# Summary of the method: (§1)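 E. coli BW25113 (wild type or marA, soxS or rob deletion) carrying low-copy luxCDABE promoter reporters grew in 40 µl LB Lennox in 384-well plates at 37°C. Each compound was tested at four 1:2 dilutions in biological duplicates. OD600 and luminescence were read every 30 min for 12 h. Areas were taken over 0–8 h (wild type) or 1–9 h (mutants), and wells below 10% of median growth area were removed. The score is the Z-transformed residual of growth-normalised luminescence fitted against the empty-vector control.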
# [2] = system: E. coli BW25113 micFp lux reporter
# Summary of the method: as §1
# [3] = system: E. coli BW25113 ompFp lux reporter
# Summary of the method: as §1
# [4] = system: E. coli BW25113 robp lux reporter
# Summary of the method: as §1
# [5] = system: E. coli BW25113 soxSp lux reporter
# Summary of the method: as §1
# [6] = system: E. coli BW25113 tolCp lux reporter
# Summary of the method: as §1
# [7] = 3.1 µg/ml, genetic background: wild type
# [8] = 3.1 µg/ml, genetic background: ΔmarA
# [9] = 3.1 µg/ml, genetic background: Δrob
# [10] = 3.1 µg/ml, genetic background: ΔsoxS
# [11] = 6.1 µg/ml, genetic background: wild type
# [12] = 6.1 µg/ml, genetic background: ΔmarA
# [13] = 6.1 µg/ml, genetic background: Δrob
# [14] = 6.1 µg/ml, genetic background: ΔsoxS
# [15] = 12.2 µg/ml, genetic background: wild type
# [16] = 12.2 µg/ml, genetic background: ΔmarA
# [17] = 12.2 µg/ml, genetic background: Δrob
# [18] = 12.2 µg/ml, genetic background: ΔsoxS
# [19] = 24.5 µg/ml, genetic background: wild type
# [20] = 24.5 µg/ml, genetic background: Δrob
# [21] = 24.5 µg/ml, genetic background: ΔsoxS
# [22] = 24.5 µg/ml, genetic background: ΔmarA
structure (smiles),measurement,setting,value
COc1ccc(C[C@H](N)C(=O)N[C@H]2[C@@H](O)[C@H](n3cnc4c(N(C)C)ncnc43)O[C@@H]2CO)cc1 [Puromycin],promoter activity interaction Z-score,[1]; [7],-0.169 ± 0.22
same,promoter activity interaction Z-score,[1]; [8],0.738 ± 0.17
same,promoter activity interaction Z-score,[1]; [9],0.211 ± 0.055
same,promoter activity interaction Z-score,[1]; [10],0.2622 ± 0.0026
same,promoter activity interaction Z-score,[1]; [11],-0.104 ± 0.052
same,promoter activity interaction Z-score,[1]; [12],0.582 ± 0.0062
same,promoter activity interaction Z-score,[1]; [13],0.153 ± 0.24
same,promoter activity interaction Z-score,[1]; [14],0.199 ± 0.57
same,promoter activity interaction Z-score,[1]; [15],-0.0259 ± 0.33
same,promoter activity interaction Z-score,[1]; [16],-0.302 ± 0.48
same,promoter activity interaction Z-score,[1]; [17],0.308 ± 0.44
same,promoter activity interaction Z-score,[1]; [18],0.649 ± 0.26
same,promoter activity interaction Z-score,[1]; [19],3.35 ± 1.5
same,promoter activity interaction Z-score,[1]; [20],3.54
same,promoter activity interaction Z-score,[1]; [21],0.855
same,promoter activity interaction Z-score,[2]; [7],0.0526 ± 0.12
same,promoter activity interaction Z-score,[2]; [8],0.103 ± 0.069
same,promoter activity interaction Z-score,[2]; [9],0.103 ± 0.15
same,promoter activity interaction Z-score,[2]; [10],0.0839 ± 0.0077
same,promoter activity interaction Z-score,[2]; [11],0.357 ± 0.041
same,promoter activity interaction Z-score,[2]; [12],0.0213 ± 0.081
same,promoter activity interaction Z-score,[2]; [13],0.102 ± 0.074
same,promoter activity interaction Z-score,[2]; [14],0.145 ± 0.035
same,promoter activity interaction Z-score,[2]; [15],0.699 ± 0.21
same,promoter activity interaction Z-score,[2]; [16],-0.00373 ± 0.096
same,promoter activity interaction Z-score,[2]; [17],0.459 ± 0.3
same,promoter activity interaction Z-score,[2]; [18],0.738 ± 0.034
same,promoter activity interaction Z-score,[2]; [19],1.71 ± 0.31
same,promoter activity interaction Z-score,[2]; [22],-0.484
same,promoter activity interaction Z-score,[2]; [20],0.834 ± 0.41
same,promoter activity interaction Z-score,[2]; [21],1.39 ± 0.35
same,promoter activity interaction Z-score,[3]; [7],0.322 ± 0.085
same,promoter activity interaction Z-score,[3]; [8],1.17 ± 0.67
same,promoter activity interaction Z-score,[3]; [9],0.656 ± 0.1
same,promoter activity interaction Z-score,[3]; [10],0.816 ± 0.3
same,promoter activity interaction Z-score,[3]; [11],0.855 ± 0.35
same,promoter activity interaction Z-score,[3]; [12],1.33 ± 0.85
same,promoter activity interaction Z-score,[3]; [13],0.692 ± 0.034
same,promoter activity interaction Z-score,[3]; [14],0.84 ± 0.13
same,promoter activity interaction Z-score,[3]; [15],0.351 ± 0.31
same,promoter activity interaction Z-score,[3]; [16],0.942 ± 0.49
same,promoter activity interaction Z-score,[3]; [17],0.448 ± 0.37
same,promoter activity interaction Z-score,[3]; [18],1.03 ± 0.34
same,promoter activity interaction Z-score,[3]; [19],0.599 ± 1.4
same,promoter activity interaction Z-score,[4]; [7],0.0602 ± 0.017
same,promoter activity interaction Z-score,[4]; [8],0.523 ± 0.036
same,promoter activity interaction Z-score,[4]; [9],0.5595 ± 0.0042
same,promoter activity interaction Z-score,[4]; [10],-0.174 ± 0.69
same,promoter activity interaction Z-score,[4]; [11],0.596 ± 0.45
same,promoter activity interaction Z-score,[4]; [12],0.0157 ± 0.15
same,promoter activity interaction Z-score,[4]; [13],0.269 ± 0.22
same,promoter activity interaction Z-score,[4]; [14],0.279 ± 0.33
same,promoter activity interaction Z-score,[4]; [15],-0.231 ± 0.16
same,promoter activity interaction Z-score,[4]; [16],0.0377 ± 0.16
same,promoter activity interaction Z-score,[4]; [17],-0.211 ± 0.45
same,promoter activity interaction Z-score,[4]; [18],0.0544 ± 0.43
same,promoter activity interaction Z-score,[4]; [19],-0.191
same,promoter activity interaction Z-score,[4]; [22],-0.499
same,promoter activity interaction Z-score,[5]; [7],-0.228 ± 0.044
same,promoter activity interaction Z-score,[5]; [8],-0.0397 ± 0.09
same,promoter activity interaction Z-score,[5]; [9],0.102 ± 0.24
same,promoter activity interaction Z-score,[5]; [10],0.373 ± 0.73
same,promoter activity interaction Z-score,[5]; [11],-0.0604 ± 0.21
same,promoter activity interaction Z-score,[5]; [12],0.0219 ± 0.021
same,promoter activity interaction Z-score,[5]; [13],-0.144 ± 0.099
same,promoter activity interaction Z-score,[5]; [14],0.298 ± 0.46
same,promoter activity interaction Z-score,[5]; [15],0.0076 ± 0.14
same,promoter activity interaction Z-score,[5]; [16],0.0786 ± 0.15
same,promoter activity interaction Z-score,[5]; [17],0.00948 ± 0.09
same,promoter activity interaction Z-score,[5]; [18],0.315 ± 0.021
same,promoter activity interaction Z-score,[5]; [19],-0.0601 ± 0.063
same,promoter activity interaction Z-score,[5]; [22],-0.197 ± 0.049
same,promoter activity interaction Z-score,[5]; [20],-0.131 ± 0.33
same,promoter activity interaction Z-score,[5]; [21],0.525 ± 0.4
same,promoter activity interaction Z-score,[6]; [7],-0.726 ± 1
same,promoter activity interaction Z-score,[6]; [8],-0.59 ± 0.65
same,promoter activity interaction Z-score,[6]; [9],-0.281 ± 0.23
same,promoter activity interaction Z-score,[6]; [10],0.126 ± 0.63
same,promoter activity interaction Z-score,[6]; [11],-0.252 ± 0.51
same,promoter activity interaction Z-score,[6]; [12],-0.611 ± 0.2
same,promoter activity interaction Z-score,[6]; [13],-0.785 ± 0.27
same,promoter activity interaction Z-score,[6]; [14],-0.165 ± 0.34
same,promoter activity interaction Z-score,[6]; [15],-0.285 ± 0.69
same,promoter activity interaction Z-score,[6]; [16],0.412 ± 0.11
same,promoter activity interaction Z-score,[6]; [17],-0.374 ± 0.33
same,promoter activity interaction Z-score,[6]; [18],-0.186 ± 0.2
same,promoter activity interaction Z-score,[6]; [19],1.04 ± 0.64
same,promoter activity interaction Z-score,[6]; [22],1.74
same,promoter activity interaction Z-score,[6]; [20],-0.0754 ± 0.73
same,promoter activity interaction Z-score,[6]; [21],0.227 ± 0.79

# Reference: the supplement of paper PMC12282887
